Compounds with a hit are over-represented: about 7.9% of the library has one in this group of screens.
Her2 expr inh = lowers expression of human Her2 kinase; P04626; HER2 level % of control, % at 10 µM; SKBR-3 HER2 protein level, AlphaScreen, 18-24 h; stronger effect = lower value; 0.69% of 65,000 active;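 active means HER2 level under 5% of the carrier-only control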
PLAP activator = activators of human placental alkaline phosphatase | 1.2% of 96,000 active | purified PLAP enzyme, luminescent substrate read-out; stronger effect = higher value | activation fold at 20 µM | P05187; in the data active means activation fold above about 2
M1 antag = blocks the rat M1 muscarinic receptor response to acetylcholine; 3.4% of 64,000 active; B-score at 10 µM; P08482; AID 628; CHO-M1 cells, Fluo-4 calcium, ACh EC80 antagonist mode; stronger effect = lower value;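 active means calcium fluorescence response, raw or row-and-column corrected B-score, differing from the plate sample mean either way at a set confidence level, mostly lower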
Target sequence (P08482 whole entry, looked up): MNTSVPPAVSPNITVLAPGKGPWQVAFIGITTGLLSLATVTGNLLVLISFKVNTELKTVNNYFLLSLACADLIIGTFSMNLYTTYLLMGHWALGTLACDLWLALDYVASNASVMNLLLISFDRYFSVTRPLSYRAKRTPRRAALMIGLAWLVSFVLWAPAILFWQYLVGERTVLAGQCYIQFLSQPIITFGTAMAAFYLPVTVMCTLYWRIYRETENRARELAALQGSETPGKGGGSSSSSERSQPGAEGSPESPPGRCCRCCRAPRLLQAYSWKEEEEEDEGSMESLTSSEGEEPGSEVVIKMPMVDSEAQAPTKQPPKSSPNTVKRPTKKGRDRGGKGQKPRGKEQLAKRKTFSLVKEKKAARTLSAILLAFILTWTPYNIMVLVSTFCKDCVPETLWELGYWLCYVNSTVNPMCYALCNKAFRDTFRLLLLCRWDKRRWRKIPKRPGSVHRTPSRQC
M1 agonist = activates the M1 muscarinic receptor. 3% of 64,000 active. B-score at 10 µM. AID 626. CHO-M1 cells, Fluo-4 calcium fluorescence, agonist mode; stronger effect = higher value;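 active means fluorescence rise, raw or as B-score row- and column-corrected plate score, outside the 99.7% band of its plate's samples, either direction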
Cav32 inh = inhibitors of human Cav3.2 T-type calcium channel | AID 449739 | O95180 | Cav3.2-expressing cells, Fluo-4 calcium fluorescence FDSS; stronger effect = lower value | B-score at 10 µM | 4% of 100,000 active;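 active means single-dose well whose peak fluorescence ratio is a statistical outlier from its plate by either plate-standardised score or position-corrected B-score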
Each line names hits and unclear results; the compound was inactive in the other large screens.

CCCOc1ccc(C(=O)NNC(=S)NC(=O)c2cc(-c3ccc(Cl)cc3)nc3ccccc23)cc1	Cav32 inh -6.7 (no result: Her2 expr inh, M1 antag, M1 agonist)
O=C(NN=C1c2ccccc2-c2ccccc21)c1ccccc1Br	Cav32 inh -4 (no result: Her2 expr inh, M1 antag, M1 agonist)
C=C1CCN([C@H](C(=O)NCc2ccc(Cl)cc2)C(C)C)S(=O)(=O)c2ccccc21	none (no result: Her2 expr inh, PLAP activator, M1 antag, M1 agonist)
OCCOCCn1c2ccccc2c2ccccc21	none (no result: Cav32 inh)
COc1ccccc1CNC(=O)c1cc2sccc2n1C	none
CC1SC(=NC(=O)C(C)N2C(=O)c3ccccc3C2=O)NC1=O (stereo not given)	none (no result: Her2 expr inh, PLAP activator, M1 antag, M1 agonist)
CC(C)(C)c1ccc(C(=O)N2CCC(C(=O)NCCC3=CCCCC3)CC2)cc1	Cav32 inh -5 (no result: Her2 expr inh, M1 antag, M1 agonist)
CC(C)CN1C(=S)SC(C)(C)C1n1oc(=O)n(-c2ccc(Cl)cc2)c1=O (stereo not given)	Cav32 inh -4.1 (no result: Her2 expr inh, M1 antag, M1 agonist)
Cn1c(SCC(=O)N2CCN(c3ccccc3)CC2)nnc1-c1ccncc1	none (no result: Her2 expr inh, PLAP activator, M1 antag, M1 agonist)
Cc1cc(N2CCC(C)CC2)nc(SCC(=O)c2ccccc2)n1	Cav32 inh -4.7 (no result: Her2 expr inh, PLAP activator, M1 antag, M1 agonist)
CCOC(=O)C(NCc1ccc2c(c1)OCO2)(NC(=O)c1ccccc1)C(F)(F)F (stereo not given)	none (no result: Her2 expr inh, M1 antag, M1 agonist)
C=CCNS(=O)(=O)c1ccc(OCC(=O)OC)cc1	none
Cc1ccc(N(Cc2ccccc2F)S(C)(=O)=O)cc1C	none (no result: Her2 expr inh, M1 antag, M1 agonist)
O=C(Cc1ccc(Cl)cc1)Nc1nc2ccccc2[nH]1	none (no result: Her2 expr inh, M1 antag, M1 agonist)
COCCN1C(=O)C(=O)/C(=C(/O)c2cccc(S(=O)(=O)N(C)C)c2)C12C(=O)N(C)c1ccccc12 (stereo not given)	none
O=C(O)C[C@H]1c2ccc(C(F)(F)F)cc2S(=O)(=O)N1Cc1ccccc1	none (no result: Her2 expr inh, PLAP activator, M1 antag, M1 agonist)
COc1ccc(OC)c(C(=O)CSc2nc3ncccc3[nH]2)c1	PLAP activator 2.8
Fc1ccc(CN2CCCCCCC2)cc1F	none
COCC(=O)NCc1ccc2c(c1)cc(C)n2C	none (no result: PLAP activator, Cav32 inh)
CCN(CCCn1c(SCC#N)nc2ccccc2c1=O)c1ccccc1	Cav32 inh -5.4
CCCCc1ccc(/C=C2\C(=O)c3ccccc3C(O)=C2C(=O)OCC)cc1	none (no result: Her2 expr inh, M1 antag, M1 agonist)
CCOC(=O)C(C)Sc1cc(CS(=O)(=O)c2ccccc2)nc(-c2ccccc2)n1 (stereo not given)	Cav32 inh -5.8 (no result: Her2 expr inh, M1 antag, M1 agonist)
CCCN(CC1CC1)C(=O)CSc1ncnc2sc(C)c(C)c12	Cav32 inh -5.2 (no result: Her2 expr inh, M1 antag, M1 agonist)
CCCCC1=CC2=CC(=O)C(C)(OC(=O)c3ccc(Cl)nc3)C(=O)C2=CO1 (stereo not given)	none (no result: Her2 expr inh, PLAP activator, M1 antag, M1 agonist)
CCN(CC)C(=O)c1c2c(nc3ccccc13)-c1ccccc1CC2	Cav32 inh -4.9 (no result: Her2 expr inh, M1 antag, M1 agonist)
CC1CCC(C(=O)NC(C(=O)N2CCc3ccccc3C2)C(C)C)CC1 (stereo not given)	Cav32 inh -5.4 (no result: Her2 expr inh, M1 antag, M1 agonist)
CCC(CC)c1nnc(NC(=O)Oc2ccccc2)s1	none (no result: Her2 expr inh, M1 antag, M1 agonist)
Cc1ccc(N(Cc2ccco2)C(=O)c2cccc(S(=O)(=O)N(C)C)c2)cc1	Cav32 inh -4.3
COc1ccc2cc(C3(C)NC(=O)N(CC(=O)NCCC4=CCCCC4)C3=O)ccc2c1 (stereo not given)	Cav32 inh -7.4 (no result: Her2 expr inh, M1 antag, M1 agonist)
Oc1ccc(N=Cc2ccc(-c3cccs3)s2)cc1	Her2 expr inh -22
Cc1ccc(Cc2nnc3n(-c4cccc(C)c4)nc(C(=O)c4ccccc4)n3c2=O)cc1	none (no result: Her2 expr inh, PLAP activator, M1 antag, M1 agonist)
CC1CCCN(Cc2cccc(Oc3ccccc3)c2)C1 (stereo not given)	none (no result: Her2 expr inh, M1 antag, M1 agonist)
CCC(Sc1nnnn1-c1ccccc1)C(=O)Nc1nc2ccccc2s1 (stereo not given)	Cav32 inh -6.7 (no result: PLAP activator)
CC1(C)CC(=O)C(=CN2CCN(C(=O)c3ccco3)CC2)C(=O)C1	none
O=C(Nc1ccccc1)C1=C[C@@H](c2coc3ccccc3c2=O)C[C@@H](OCCCCO)O1	none (no result: Her2 expr inh, PLAP activator, M1 antag, M1 agonist)
CC1CN(S(=O)(=O)c2ccc(C(=O)Nc3nnc(-c4ccc5c(c4)CCCC5)o3)cc2)CC(C)O1 (stereo not given)	Cav32 inh -8.4
O=C(NCc1ccc(Cl)cc1)c1ccc(Cn2cc(C(F)(F)F)ccc2=O)cc1	Cav32 inh -5.7 (no result: Her2 expr inh, M1 antag, M1 agonist)
CCOC(=O)CSc1nnc2n(C3CCCCC3)c(=O)c3c4c(sc3n12)CCCC4	none
C#CCN1C(=O)C(O)(CC(=O)c2ccc3c(c2)OCCO3)c2ccccc21 (stereo not given)	Cav32 inh -3.8
Cc1ccc(-n2nc3c(c2NC(=O)c2cccs2)CSC3)cc1	Cav32 inh -6.3
O=C(NC1CC1)C1=C[C@@H](c2c[nH]c3ccccc23)C[C@@H](OCc2ccc(CO)cc2)O1	none (no result: Her2 expr inh, PLAP activator, M1 antag, M1 agonist)
CCN(C(=O)Cc1ccc(Br)cc1)C1CCCCC1	Cav32 inh -4.42 (no result: Her2 expr inh, M1 antag, M1 agonist)
O=C(Nc1nnc(-c2ccc3c(c2)CCCC3)o1)C1COc2ccccc2O1 (stereo not given)	Cav32 inh -4.9
COc1ccc(-c2nc(C#N)c(N3CCCCCC3)o2)cc1OC	none

Screens deposited in PubChem BioAssay by several laboratories.
